Measurements from the supplement of paper PMC3842684.

Legend:
[1] = tested on: P. falciparum NF54-pfs16-GFP early (I-III) stage gametocytes; test: relative % inhibition of viable gametocyte number; higher = more gametocytocidal; settings: stage: early (I-III) gametocyte, incubation 72 h
Summary of the method: (§1)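 Viable gametocytes were counted by confocal imaging as elongated GFP objects carrying MitoTracker Red signal above a cut-off, after 72 h of compound exposure (5 or 0.5 µM) at 37°C in 5% CO2 and 5% O2 and overnight staining. The NF54 pfs16-GFP gametocytes had been magnet-isolated at early (I/IIa, day 2) or late (day 8) stage and plated at 10% parasitaemia, 0.1% haematocrit in 384-well poly-D-lysine imaging plates. Relative inhibition was normalised to vehicle and positive-control wells within each plate.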

[2] = tested on: P. falciparum NF54-pfs16-GFP late (IV-V) stage gametocytes; test: as above; settings: stage: late (IV-V) gametocyte, incubation 72 h
Summary of the method: as §1

SMILES	relative % inhibition ([1]; 0.5 µM)	relative % inhibition ([1]; 5 µM)	relative % inhibition ([2]; 0.5 µM)	relative % inhibition ([2]; 5 µM)
COc1cccc(O)c1CN1CCC2(CCCN(Cc3ccc(F)cc3)C2)C1 (configuration not stated)	11.3%	80.5%	17.2%	98.8%
CCCc1c(C)nc2ccccc2c1O	-8.06%	15.7%	56.5%	72.3%
CC1CC2=C(CC1CNCCCN(C)C)C(C)(C)CCC2 (configuration not stated)	33.8%	97.1%	20.7%	85.3%
O=C(Nc1ccc(-c2nc3cc(NC(=O)c4ccc(Cl)cc4)ccc3[nH]2)cc1)c1ccc(Cl)cc1	6.74%	48.5%	-5.09%	24.8%
COc1ccc(-c2c(C)nn3c(N)c(C#N)cnc23)cc1OC	-24.1%	22.9%	63.6%	108%
CN(C)c1ccc(-c2nc3cc(N)ccc3[nH]2)cc1	-6.62%	18.8%	-13.1%	-10.8%
Oc1ccccc1CN1CCC2(CCCN(Cc3ccccc3F)C2)C1 (configuration not stated)	32.5%	93.8%	34.9%	61.2%
CC(C)=CCN1CCC(C(=O)Nc2ccc(-c3nc4ccccc4[nH]3)cc2)CC1	3.42%	74.1%	16.4%	-15.7%
CCOC(=O)C1CCN(C(=O)CN2C(=O)c3ccccc3C2c2c[nH]c3ccccc23)CC1 (configuration not stated)	7.45%	98.3%	28.9%	63.3%
Cc1ccc(OCCCCCCNCCO)c(C)c1	2.04%	30.1%	-16.2%	-15.5%
Cc1cc(N2CCN(C3CCCC3)CC2)n2c(nc3ccccc32)c1C#N	-10.1%	-15.8%	11.3%	6.77%
CCc1ccc(CNCC(O)c2ccccc2)cc1 (configuration not stated)	9.08%	44.3%	3.65%	11.4%
FC(F)(F)c1cccc(CNC2CCN(CCc3ccccc3)CC2)c1	-2.89%	82.2%	1.32%	-17.4%
